Over roughly 33,000 sequences, “E-score (-0.5 to 0.5)” has its median near -0.0059; the highest 2% begin near 0.26. Many of the other results were omitted from the sample, so the highest values are more common in it than they were.
biological target: T1, Cin5 (UniProt P40917); assay: PBM E-score (8-mer binding enrichment) (E-score (-0.5 to 0.5)); higher = stronger / more preferred TF binding; conditions: protein concentration: 100 nM; construct: GST-full length
T1 sequence: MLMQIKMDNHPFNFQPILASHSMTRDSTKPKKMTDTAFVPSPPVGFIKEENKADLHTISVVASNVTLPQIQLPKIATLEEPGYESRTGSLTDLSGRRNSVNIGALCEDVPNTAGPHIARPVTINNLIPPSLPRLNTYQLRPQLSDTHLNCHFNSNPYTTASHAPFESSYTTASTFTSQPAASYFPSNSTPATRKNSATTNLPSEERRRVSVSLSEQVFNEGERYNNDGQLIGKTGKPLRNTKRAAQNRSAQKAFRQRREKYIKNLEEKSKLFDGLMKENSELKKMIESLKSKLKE
Summary of the method: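 Universal all-10-mer Agilent arrays, fresh or stripped once, were converted to double-stranded form by primer extension. GST-tagged yeast transcription factors from PURExpress in vitro transcription/translation, full-length or DNA-binding domain only, were applied at about 100-200 nM and detected with fluorescent anti-GST. After masliner normalisation, the Universal PBM Analysis Suite scored each ungapped eight-base word together with its reverse complement by E-score.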

Sequence	PBM E-score
GCATAATA	0.235
GTAACGCA	0.0946
AATAAATT	0.19
ATTTAGTC	0.0988
CATTTTAG	0.137
ATATAGTA	0.235
CGAGCTCG	0.0762
GACTTGAC	-0.208
ACGTATTG	0.0396
CAGGTACC	-0.324
ATATATTA	0.272
AAACATGC	0.0556
AGATGGAA	0.167
CTATATAG	0.103
ACCCCGGA	-0.00022
CAAGCAGA	0.0983
CGACTTGA	-0.0696
AATACGTA	0.313
CTGGACGA	-0.129
AGTCTCAG	-0.123
CAATGATA	0.182
ATACGTAG	0.116
ATGATGTA	0.305
TCGCAAAA	0.156
CGCAACTC	0.103

Sequence	PBM E-score
CTTACATC	0.213
AATTATCC	0.133
ACAATTAT	0.205
CATGATGA	0.173
CACATAAG	0.109
CGAGAGCC	-0.163
AGACATAT	0.0819
CCCAATAC	-0.00655
AAATTCTC	-0.0624
ACTTTACG	0.119
ATTGGGTG	0.282
CATTATGA	0.13
CTTATTTC	0.238
GCTTGCCA	-0.131
TCCCAGAA	-0.129
GCCCAGTA	-0.0745
GACAGCTC	-0.237
TGATAAAA	0.0968
AGAAACCA	0.123
CCGAGGAG	-0.213
ATACTTCG	0.129
TGGTAACA	-0.0163
AAGTCTAA	-0.0864
AAATTACA	0.248
ATTATTCA	0.262

Sequence	PBM E-score
AATGGCAG	0.0479
AGGCTTAT	0.152
AACAAAAT	0.269
CATGTTGA	0.293
ATCTAGAC	-0.125
ACTAATAG	0.277
GATATAAA	0.0539
CTATGATA	0.116
AGCACGAT	0.0861
GATCAACA	-0.0699
AAAAGACT	-0.205
ATTAAAAA	0.162
TCCCTTAA	-0.186
AATTATAC	0.208
ACTTCTTG	-0.0532
CTGACTAA	0.36
ACGGTGCA	-0.139
AAACTAAT	0.312
CGCAACTA	0.267
ATAGAATG	0.209
GTGACATA	0.303
CACGGCCA	-0.145
ATGATTTG	0.123
GGTTGAAA	-0.00909
CGACGTCC	0.0493

Sequence	PBM E-score
AACATACT	0.0533
GTACGTAA	0.397
ATAATACC	0.258
AGGATAGC	-0.064
GGTATCAC	0.0115
CGCGGTAC	-0.0212
GATACAAA	0.173
ATGCATCG	0.098
CAGCTTGC	-0.0574
ACATAAGA	0.3
CTACCCGA	-0.0656
CCTAGGTA	-0.0942
TATTAACA	0.195
CTGGGAAG	-0.0869
CTGGAGAA	-0.202
GGACCTGA	-0.107
ATTGAATC	-0.0743
ATATGATG	0.158
ACCTATAC	0.0459
ACAGGCTA	-0.0671
CTCTGGCC	-0.234
CCCTATGA	-0.066
GCGTAAGC	0.227
AATGTAAC	0.117
TGATTACA	0.301

Sequence	PBM E-score
CCTTTAAG	-0.107
AGAGACTC	-0.0094
AACAAATA	0.278
ACCAATTG	-0.0132
AACAGACA	0.32
TACGTAAA	0.302
ATTACTTA	0.411
GGAACAAC	0.0525
GAAATGAA	0.275
TCGATGCA	0.152
ACAACCAT	0.306
CTAATCAA	0.301
ACAAGTAT	0.221
GCGCGGGA	0.012
CAACCGCC	-0.126
ATGGACAG	-0.15
CTTTAGCC	0.0446
AAATTACC	0.123
GCCTCAAA	0.0112
ACTACCCG	-0.0362
GGGAATGA	0.277
GTACTAAA	0.0965
GAACTCAC	-0.014
ACTCTGGG	-0.0166
ATAAATAT	0.226

Sequence	PBM E-score
GCGTCCAC	-0.283
CAGGAAGA	-0.0593
GAACGTCA	-0.161
ATCACGTG	0.124
GCAGATAA	0.0212
TACATAAA	0.323
CGCCAAAC	-0.072
AGGGTCGA	-0.084
ATTACCAC	0.151
GAGCGGAC	-0.251
GGCGCGGA	-0.189
CCTCCGAG	-0.16
GAAGCAGC	-0.162
TATAGTAA	0.324
GACAGTCA	-0.165
ACCGGCGC	0.0762
CTTAGTAC	0.0461
AACTTTAT	0.123
ACGGAGAG	0.00731
CAACACTC	0.105
AAGTAACG	-0.0154
CAAGCTTA	0.184
CTCATTTC	-0.04
CGATTTAG	0.182
AAGAGAAA	-0.0461

Sequence	PBM E-score
CACGTGGG	-0.172
CAAGTGAG	-0.036
GTAAATAA	0.189
ATATGATA	0.314
ATGAATAA	0.142
CCTTCCAG	-0.127
AGGAGAGC	-0.394
CATGACAA	0.0097
CATCGATG	0.0124
GATCTAAA	0.0626
CCCACACG	0.0465
AACGCCAA	-0.0074
ATCACGTC	0.186
AGTACATC	0.0156
GGTGATTA	0.213
CAATCCCC	0.0168
ATTGTTAG	0.109
ATTATGTC	0.27
CCTGCAGC	-0.0691
GCAAGGGC	-0.235
CCGCGGGA	0.316
ATTACCTG	0.113
GCGCTGAA	-0.2
CCGCCGAC	-0.119
ACAGGACG	-0.133

Sequence	PBM E-score
AAATCCAA	0.117
CATAAAGA	0.104
CATCATAA	0.139
ATTTGATC	0.0618
TACATTAA	0.262
ATAGTTGG	-0.0107
GACGTCAC	0.00326
GCTTAATA	0.207
AGGCAGTG	0.141
CTAAATTA	0.258
AATCTCAA	0.184
TAAGCGAA	0.275
AGGAAAAG	0.0753
GCTCTTCA	-0.157
ATAATTTC	0.136
GATCCCCC	-0.426
GCTGATTA	0.279
TCTAGAGA	-0.228
CCCTCGGC	-0.217
AATATTGT	0.28
TAATCGCA	0.294
CTCCGCTA	-0.116
ATCATTTA	0.226
CGCCAGGA	-0.0898
TGACGTCA	0.425

Sequence	PBM E-score
AAAATATA	0.159
ATAATATC	0.221
AGAGATCT	-0.171
GCCAATTA	0.155
GAATTATC	0.145
CTGACGTA	0.278
AATTAGTA	0.308
AGATTAGA	-0.0761
ACGCCTGC	-0.234
TCGGCCGA	0.0246
CTAATCAG	0.14
ACGATTAA	0.0274
CCGTAAAC	0.072
GACGCATC	0.00795
AACTCCCT	-0.142
CTATTAAA	0.00048
ACGTTTCG	-0.0249
ATCACGTA	0.269
GTTGAGTA	0.0846
AATCAAAT	0.176
AGTATTAG	0.275
AATAGTAG	0.144
GCGGATCC	-0.0308
ACAACCAG	-0.00422
ACATGTTA	0.126

Sequence	PBM E-score
AAGCTTAC	0.282
TATATAGA	0.238
CATAAATA	0.183
AAACATGA	0.131
CAAAGTCA	0.107
AATGTTCT	-0.0398
AATATTCA	0.24
GGAACAAA	0.32
CAATACCA	0.0989
CATGGATC	-0.00694
GGCTGAGA	-0.0327
AAGTAACA	0.316
ATGTACAA	0.0216
AGTCTTAT	0.158
ACTATAAC	0.0218
AATAATAC	0.181
AGGGTGCA	-0.148
CAAAGACG	-0.0507
CGTAGTCA	-0.015
AGAACCTG	-0.127
ATGTGGTG	0.114
CAAGCGCA	0.323
AAGACAAC	0.274
ACTCAGAC	-0.0116
ACTACCAC	0.017

Sequence	PBM E-score
CAAACTAC	0.0495
AAGTAATC	0.339
ATATCGAC	0.249
TTAAATAA	0.313
AGCGTCAG	-0.124
ATATACTC	0.209
ACTAATCG	0.355
CGAATTAC	0.0723
CAGGCAAC	-0.0103
GCATTATA	0.152
CTTGAATA	0.0347
AATATTGG	0.154
GAATCAAA	0.142
GAATAACA	0.26
CTAACGAA	-0.0791
AATGCTTA	0.276
AATGGCTC	0.0552
AATAACCT	0.061
CACACACG	-0.0573
AAATAGAT	0.297
ACACGTAA	0.3
CGTGCCTA	-0.177
CCATCATC	0.0863
ACGCTAAC	0.0232
ATGCTTAG	0.313

Sequence	PBM E-score
GGTCCGCA	-0.0684
CTGACCGC	-0.068
CCCTATTA	-0.0143
ATACTACC	-0.0132
AAATTAGG	0.102
CTAAGCAA	0.076
GTGGAGGA	-0.0744
TGAGGCCA	0.0508
AATCATCC	0.227
ATAATTAA	0.303
CGTAGTGC	-0.0666
CGCGATTC	0.124
ATCGGTGA	0.103
ACGTTGGC	-0.143
AGCGTAAT	0.13
ACTGGGAT	0.0399
ATACAAAT	0.22
CGCGCTAC	0.029
GTAACGGA	0.252
AGATATTA	0.168
ACGCTTAT	0.101
CCGGGGCG	-0.146
GCGGTGGA	0.0809
AAATTACG	0.171
ACAATATA	0.269

Sequence	PBM E-score
AAGACCAC	-0.205
AAGTATTA	0.0531
ACTGCCAC	-0.012
GAAATCAA	0.167
ATTAATCG	0.228
CTCGATTA	0.264
GCGATTAA	0.209
CGGAGACC	-0.167
CACATGTG	-0.00999
CAGCGCAA	0.0372
ATACAGGG	0.121
ACAGACAC	-0.0499
TAAAATTA	0.178
ATACGTAA	0.386
ACCACAAG	-0.117
AACAATTA	0.295
ATGACGTC	0.255
ATTTCTCG	0.313
TTAGCTAA	0.343
ATGGCTGC	-0.0428
ATCAATAG	0.0422
AGATATAG	0.149
AGGTTTAT	0.251
GGTAACCA	-0.151
AGTTTCGC	0.0693

Sequence	PBM E-score
GGGGCACC	-0.367
CGTTCAAC	0.0923
GCTCCGCA	-0.16
CACATAAA	0.183
ATCCGCGA	0.015
AATGCTGA	0.118
ATACAACA	0.272
ATAATACA	0.35
AACGTACT	0.105
TCTTAGAA	0.0741
AAACCAAT	0.188
CCGCGCGA	0.186
CATTATAA	0.0881
CCCCGGTC	-0.2
GTTGCTTA	0.338
CTCCACAC	-0.0294
AAGATTCT	-0.106
CGGGATTC	0.0661
GGGAGCCC	-0.419

Source: the supplement of paper PMC3334620
